In the supplement of paper PMC11732987, “Enantioselective OTUD7B fragment discovery through chemoproteomics screening and high-throughput optimisation” (Communications Chemistry, 2025):

Biological target: COPS5 (UniProt Q92905)
Test: log2 ratio of Biotin-Ahx-Ub-VS probe labelling (fragment/DMSO); higher = less target engagement (more negative = stronger competition), active = hit call of the paper (q ≤ 0.05, log2 ratio ≤ -1)
Settings: compound concentration: 200 uM; treatment time: 3 h
Procedure: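 Competitive ABPP in HEK293T cell lysate. Lysates were treated with each chloroacetamide fragment at 200 µM for 3 h, then with Biotin-Ahx-Ub-VS (0.5 µM, 1 h), NeutrAvidin-enriched and analysed by diaPASEF LC-MS/MS. Protein LFQ was median-normalised; average log2 ratio is fragment/DMSO from an unpaired t-test (n=3 treated, n=44 DMSO). Hits: q ≤ 0.05, log2 ratio ≤ -1, unique peptides ≥ 2.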

Chain of COPS5 (Q92905 whole entry, looked up, the tested form may be a part): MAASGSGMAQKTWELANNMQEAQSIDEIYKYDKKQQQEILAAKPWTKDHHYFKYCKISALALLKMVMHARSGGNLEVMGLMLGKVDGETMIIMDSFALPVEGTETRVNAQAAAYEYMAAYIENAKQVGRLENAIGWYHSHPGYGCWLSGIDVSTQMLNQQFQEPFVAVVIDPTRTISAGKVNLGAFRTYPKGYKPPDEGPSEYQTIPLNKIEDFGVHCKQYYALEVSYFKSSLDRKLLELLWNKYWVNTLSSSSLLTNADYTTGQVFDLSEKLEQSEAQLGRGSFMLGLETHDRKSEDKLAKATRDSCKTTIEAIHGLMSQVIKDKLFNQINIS

log2 ratio of Biotin-Ahx-Ub-VS probe labelling, inactive:
O=C(CCl)NC1CCC2(CC1)OCCO2 0.176
Cc1ccc(C(=O)NCCNC(=O)CCl)cc1 -0.05
CC(C)n1nccc1NC(=O)CCl 0.0761
NS(=O)(=O)c1ccc(Cl)c(NC(=O)CCl)c1 0.226
Cl.O=C(CCl)N1CCN(Cc2ccccc2)CC1 -0.0604
O=C(CCl)N1c2ccccc2NC(=O)C12CCCC2 0.325
CN(C)S(=O)(=O)c1ccccc1CNC(=O)CCl 0.197
O=C(CCl)NCc1ccc(Cl)cc1 -0.152
Cc1ccccc1C1(CNC(=O)CCl)CCOCC1 0.211
CN(CCc1ncc(Br)cn1)C(=O)CCl.Cl 0.2
Cc1ccccc1CN(C)C(=O)CCl 0.0682
Cl.Cn1nccc1C(NC(=O)CCl)c1ccccc1 (stereo not given) 0.313
O=C(CCl)Nc1cc(Cl)ccc1-n1cncn1 -0.332
O=C(CCl)Nc1ccc(F)cc1Cl -0.284
O=C(CN1CCN(C(=O)CCl)CC1)Nc1cccc(F)c1 0.273
O=C(CCl)N1CCC(C(=O)N2CCCCCC2)CC1 -0.0587
CC(NC(=O)CCl)c1noc(Cc2ccccc2)n1 (stereo not given) 0.201
Cc1conc1C1CN(C(=O)CCl)C1 0.0369
O=C(CCl)NCC1(c2ccccc2)CC1 0.0827
CNC(=O)C1CCN(C(=O)CCl)CC1 0.16
CCN(Cc1ccc(C#N)cc1F)C(=O)CCl -0.0333
Cl.O=C(CN1CCN(C(=O)CCl)CC1)Nc1ccc(F)cc1 0.0025
Cc1noc(C)c1CNC(=O)CCl 0.13
O=C(CCl)N1CCc2nc[nH]c2C1c1ccc(Cl)cc1 (stereo not given) -0.139
Cc1n[nH]c2c1CN(C(=O)CCl)CC2 0.184
Cc1noc(N2CCN(C(=O)CCl)CC2)n1.Cl -0.17
O=C(CCl)N1CCOC2(CCC2)CC1 -0.0213
Cl.O=C(CCl)NCCN1CCc2ccccc21 0.365
COc1cccc(CN(C)C(=O)CCl)c1 0.0731
Cc1c(NC(=O)CCl)c(=O)n(-c2ccccc2)n1C -0.0844
Cc1ccc2nnc(CNC(=O)CCl)n2c1 -0.118
Cc1ccc(CN(C)C(=O)CCl)o1 0.0171
O=C(CCl)Nc1cc2c(cc1Cl)OCCCO2 -0.0643
CCN(C(=O)CCl)C1CCS(=O)(=O)C1 (stereo not given) -0.0629
Cl.Cn1nc2c(c1CNC(=O)CCl)CCCC2 -0.111
O=C(CCl)N1CCCCC12CCOCC2 0.0647
O=C(O)C1Cc2ccccc2CN1C(=O)CCl (stereo not given) 0.15
O=C(CCl)NCCC1COCCO1 (stereo not given) -0.0816
Cl.Cn1ncc2c1CCCC2NC(=O)CCl (stereo not given) -0.0371
N#Cc1cnn(-c2ccccc2)c1NC(=O)CCl -0.123
